# Values without a mark were called inactive. Results filed as inconclusive are left out. A call without a number means that no potency is given here. Calls of active or inactive are those of the source. Unless noted, the call rests on the fitted dose curve; in most records, active means well fitted curve in the direction sought with a large enough effect in the repeat runs; inconclusive means weak or mixed curves; inactive means no such curve, though single readings can be large; an effect the other way counts as inactive or inconclusive.
# What was measured:
# [1] = target: Thyrotropin receptor (Homo sapiens) (UniProt P16473); experiment: qHTS assay to identify small molecule agonists of the thyroid stimulating hormone receptor (TSHR) signaling pathway (AID 1224843; calls by dose curve; further: nearly all actives have a fitted effect of over 45% in size)
# Chain of Thyrotropin receptor (Homo sapiens) (P16473 whole entry, looked up): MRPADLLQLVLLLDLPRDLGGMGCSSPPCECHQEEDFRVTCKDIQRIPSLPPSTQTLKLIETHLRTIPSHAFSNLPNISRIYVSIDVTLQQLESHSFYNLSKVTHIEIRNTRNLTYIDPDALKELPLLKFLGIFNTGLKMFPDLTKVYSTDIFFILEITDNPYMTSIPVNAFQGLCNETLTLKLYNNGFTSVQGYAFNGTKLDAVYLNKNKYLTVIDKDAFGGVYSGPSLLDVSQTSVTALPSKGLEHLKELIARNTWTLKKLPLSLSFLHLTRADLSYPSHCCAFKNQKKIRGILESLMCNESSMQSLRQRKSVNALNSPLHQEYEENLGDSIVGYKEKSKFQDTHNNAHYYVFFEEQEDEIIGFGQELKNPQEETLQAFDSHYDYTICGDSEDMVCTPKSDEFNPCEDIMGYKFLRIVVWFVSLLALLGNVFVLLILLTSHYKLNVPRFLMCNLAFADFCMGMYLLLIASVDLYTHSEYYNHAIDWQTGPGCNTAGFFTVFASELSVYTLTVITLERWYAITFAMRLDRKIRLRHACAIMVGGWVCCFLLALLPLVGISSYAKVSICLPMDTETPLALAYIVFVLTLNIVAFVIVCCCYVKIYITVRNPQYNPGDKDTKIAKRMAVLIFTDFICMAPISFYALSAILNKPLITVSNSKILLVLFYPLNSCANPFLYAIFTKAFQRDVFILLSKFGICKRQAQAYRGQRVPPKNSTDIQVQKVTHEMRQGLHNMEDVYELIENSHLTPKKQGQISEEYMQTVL
# Method in brief: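 Screening of the Tox21 10K collection used HEK293 cells engineered with TSHR at 800 cells per well. After a 30-min room-temperature compound exposure, HTRF cAMP reagents were added and fluorescence recorded 1 h later.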
# [2] = qHTS assay to identify small molecule agonists of the hypoxia (HIF-1) signaling pathway - cell viability counter screen (AID 1224844; calls by dose curve; further: nearly all actives have a fitted effect of over 50% in size)
# Method in brief: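 HRE-bla ME-180 cells in medium with 0.5% dialyzed FBS were preincubated 5 hrs at 37C, exposed to compounds for 17 hrs, then viability was read as CellTiter-Glo luminescence after 30 min at room temperature, in the reporter wells.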
# [3] = qHTS assay to identify small molecule agonists of the hypoxia (HIF-1) signaling pathway (AID 1224846; active means well fitted activation curve with a large enough effect in the signal ratio in the repeat runs, not every such curve was filed as active; the % refers to the signal ratio)
# Method in brief: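 HRE-bla ME-180 cells (beta-lactamase reporter under hypoxia response element) were plated at 2,000 cells/well in medium with 0.5% dialyzed FBS, rested 5 hrs, then given compounds in DMSO for 17 hrs at 37C, 5% CO2. Reporter induction was read with CCF4-AM FRET substrate.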
# [4] = qHTS assay to identify small molecule agonists of H2AX - cell viability counter screen (AID 1224847; calls by dose curve;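 further: wild-type CHO-K1 cells; top concentration of the series differs between compounds; nearly all actives have a fitted effect of over 30% in size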)
# Method in brief: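 CHO-K1 wt, 1000 cells/well, o/n 37C; cpds 15 conc, 3 h 37C, 0.76% DMSO; CellTiter-Glo, 30 min RT, luminescence.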
# [5] = qHTS RealTime-Glo MT Cell Viability Assay in HepG2 cells - 24 hour (AID 1224867); further: nearly all actives have a fitted effect of over 50% in size
# Method in brief: (§1)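 Tox21 10K library screened in qHTS format on HepG2 cells carrying RealTime-Glo reagents. Compounds were added after a 5 h preincubation, and the luminescent signal from continuous culture was measured repeatedly during 40 h treatment.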
# [6] = qHTS RealTime-Glo MT Cell Viability Assay in HEK293 cells - 32 hour (AID 1224868); further: top concentration of the series differs between compounds; nearly all actives have a fitted effect of over 50% in size
# Method in brief: (§2)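 Luminescence generated by NanoLuc from substrate produced by living HEK293 cells served as the viability signal. Each value reflects the reading at its stated time point during continuous 40 h compound exposure at 37 C.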
# [7] = A CellTox Green Cytotoxicity Assay to monitor cytotoxicity in HEK293 cells - 0 hour (AID 1224869); further: nearly all actives have a fitted effect of over 50% in size
# Method in brief: (§3)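 HEK293 cells premixed with CellTox Green dye were seeded at 600 cells/well and left 5 h at 37 C/5% CO2 before pin transfer of 23 nL compound in DMSO. Fluorescence from dye bound to dead-cell DNA was read during 40 h treatment.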
# [8] = qHTS RealTime-Glo MT Cell Viability Assay in HepG2 cells - 40 hour (AID 1224870); further: nearly all actives have a fitted effect of over 50% in size
# Method in brief: (§4)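 Real-time viability: cells seeded at 600 per well together with NanoLuc and cell-permeant prosubstrate, compounds added after 5 h incubation. Luminescence tracked at 0, 8, 16, 24, 32 and 40 h of exposure.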
# [9] = A CellTox Green Cytotoxicity Assay to monitor cytotoxicity in HEK293 cells - 40 hour (AID 1224871); further: nearly all actives have a fitted effect of over 45% in size; further: potency means the concentration at half of the fitted maximal effect
# Method in brief: as §3
# [10] = qHTS RealTime-Glo MT Cell Viability Assay in HEK293 cells - 16 hour (AID 1224872)
# Method in brief: as §2
# [11] = qHTS RealTime-Glo MT Cell Viability Assay in HepG2 cells - 8 hour (AID 1224873); further: nearly all actives have a fitted effect of over 55% in size
# Method in brief: as §4
# [12] = qHTS RealTime-Glo MT Cell Viability Assay in HEK293 cells - 40 hour (AID 1224874); settings: RealTime-Glo luminescence; max response: hits give low values; further: nearly all actives have a fitted effect of over 50% in size
# Method in brief: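 HEK293 cells mixed with RealTime-Glo reagents (NanoLuc plus cell-permeant prosubstrate) at 600 cells/well, preincubated 5 h at 37 C/5% CO2, then given 23 nL compound in DMSO. Nonlytic luminescence from viable cells was read at 0, 8, 16, 24, 32 and 40 h.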
# [13] = A CellTox Green Cytotoxicity Assay to monitor cytotoxicity in HEK293 cells - 24 hour (AID 1224875); further: nearly all actives have a fitted effect of over 45% in size
# Method in brief: as §3
# [14] = A CellTox Green Cytotoxicity Assay to monitor cytotoxicity in HepG2 cells - 16 hour (AID 1224876); further: nearly all actives have a fitted effect of over 45% in size
# Method in brief: (§5)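 HepG2 cells were seeded together with the CellTox Green dye at 600 cells/well, left 5 h at 37 C/5% CO2, then given compounds in DMSO. Fluorescence from dye bound to dead-cell DNA was read repeatedly over 40 h of treatment at 37 C.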
# [15] = A CellTox Green Cytotoxicity Assay to monitor cytotoxicity in HepG2 cells - 24 hour (AID 1224878); further: nearly all actives have a fitted effect of over 45% in size
# Method in brief: as §5
# [16] = A CellTox Green Cytotoxicity Assay to monitor cytotoxicity in HepG2 cells - 40 hour (AID 1224879); further: nearly all actives have a fitted effect of over 40% in size
# Method in brief: as §5
# [17] = qHTS assay to identify small molecule agonists of H2AX (AID 1224845; active means well fitted activation curve with a large enough effect in the signal ratio in the repeat runs, not every such curve was filed as active; the % refers to the signal ratio)
# Method in brief: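 Phospho-H2AX Ser139 measured by HTRF (ex 320 nm; em 665 and 620 nm) after 24 hr antibody incubation. Compounds, 15 concentrations, 0.76% DMSO, were applied to CHO-K1 cells for 3hr at 37C before lysis.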
# [18] = qHTS RealTime-Glo MT Cell Viability Assay in HepG2 cells - 32 hour (AID 1224877); further: nearly all actives have a fitted effect of over 55% in size
# Method in brief: as §1
# [19] = qHTS assay to identify small molecule antagonists of the estrogen related receptor (ERR) signaling pathway from Tox21 library (AID 1224848); further: nearly all actives have a fitted effect of over 50% in size
# Method in brief: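 Antagonist-mode screen of the Tox21 10K library in an NTP-provided ERR reporter cell line; 18 h compound exposure at 37 C, luminescence measured with ONE-Glo.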
# [20] = qHTS assay to identify small molecule agonists of the estrogen related receptor (ERR) signaling pathway from Tox21 library (AID 1224849; calls by dose curve; further: nearly all actives have a fitted effect of over 15% in size); settings: ERR reporter cell line, ONE-Glo luciferase, 18 h; at 92.4 µM (top of the series) unless noted
# Method in brief: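 ERR reporter cell line (NTP) seeded, rested 6 h at 37 C/5% CO2, then pinned with Tox21 compounds in DMSO. After 18 h at 37 C, ONE-Glo luciferase luminescence was read following 30 min at room temperature.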
structure (smiles),measurement,setting,value
CC1(CO)CN(c2ccccc2)NC1=O (configuration not stated),Potency,[1],inactive
same,outcome,[2],inactive
same,outcome,[3],inactive
same,Potency,[4],inactive
same,outcome,[5],inactive
same,Potency,[6],inactive
same,outcome,[7],inactive
same,outcome,[8],inactive
same,Potency,[9],inactive
same,Potency,[10],inactive
same,outcome,[11],inactive
same,max response,[12],-10.7%
same,outcome,[13],inactive
same,outcome,[14],inactive
same,outcome,[15],inactive
same,Potency,[16],inactive
CC(N)C(=O)OC(C)(C)Cc1ccc(Cl)cc1 (configuration not stated),Potency,[1],inactive
same,outcome,[2],inactive
same,outcome,[17],inactive
same,outcome,[3],inactive
same,Potency,[4],inactive
same,outcome,[5],inactive
same,outcome,[7],inactive
same,Potency,[9],inactive
same,Potency,[10],inactive
same,outcome,[11],inactive
same,max response,[12],-11.9%
same,outcome,[13],inactive
same,outcome,[14],inactive
same,outcome,[18],inactive
same,outcome,[15],inactive
same,Potency,[16],inactive
Cc1cccc2nccnc12,Potency,[1],inactive
same,outcome,[2],inactive
same,outcome,[17],inactive
same,outcome,[3],inactive
same,outcome,[5],inactive
same,Potency,[6],inactive
same,outcome,[7],inactive
same,outcome,[8],inactive
same,Potency,[9],24.5 µM (active)
same,outcome,[11],inactive
same,max response,[12],6.74%
same,outcome,[14],inactive
same,outcome,[18],inactive
same,outcome,[15],inactive
same,Potency,[16],inactive
N[C@@H](COP(=O)(O)O)C(=O)O,activation,[1],7.34% [at 19 µM]
same,"activity change, negative = cytotoxicity",[2],-1.64% [at 15.8 µM]
same,activation (H2AX phosphorylation),[17],-3.89% [at 31.6 µM]
same,"activity change, negative = cytotoxicity",[4],-1.2% [at 31.6 µM]
same,"activity change, negative = cytotoxicity",[5],0.52% [at 15.8 µM]
same,"activity change, negative = cytotoxic",[6],2.67% [at 15.8 µM]
same,cytotoxicity,[7],-3.53% [at 15.8 µM]
same,"activity change, negative = cytotoxic",[8],1.81% [at 15.8 µM]
same,cytotoxicity increase,[9],-6.71% [at 15.8 µM]
same,"activity change, negative = cytotoxicity",[10],6.19% [at 15.8 µM]
same,"viability change, negative = cytotoxic",[11],0.974% [at 15.8 µM]
same,max response,[12],7.08%
same,activity change,[13],-7.17% [at 15.8 µM]
same,cytotoxicity increase,[14],1.02% [at 15.8 µM]
same,"activity change, negative = cytotoxic",[18],1.44% [at 15.8 µM]
same,cytotoxicity,[15],0.599% [at 15.8 µM]
Cc1ccccc1OCC(O)CO (configuration not stated),Potency,[1],inactive
same,outcome,[2],inactive
same,outcome,[17],inactive
same,Potency,[4],inactive
same,Potency,[19],inactive
same,"activity change, positive = activation",[20],1.39% [at 42.5 µM]
same,outcome,[5],inactive
same,Potency,[6],inactive
same,outcome,[7],inactive
same,outcome,[8],inactive
same,Potency,[9],inactive
same,Potency,[10],inactive
same,outcome,[11],inactive
same,max response,[12],1.4%
same,outcome,[13],inactive
same,outcome,[14],inactive
same,outcome,[18],inactive
same,outcome,[15],inactive
same,Potency,[16],inactive
CC(C)NCC(O)COc1cccc2[nH]ccc12 (configuration not stated),Potency,[1],inactive
same,outcome,[2],inactive
same,outcome,[17],inactive
same,Potency,[4],inactive
same,outcome,[5],inactive
same,Potency,[6],inactive
same,outcome,[7],inactive
same,outcome,[8],inactive
same,Potency,[9],inactive
same,Potency,[10],inactive
same,outcome,[11],inactive
same,max response,[12],-0.192%
same,outcome,[13],inactive
same,outcome,[14],inactive
same,outcome,[18],inactive
same,outcome,[15],inactive
same,Potency,[16],inactive
CN1CCN(CC(=O)N2c3ccccc3C(=O)Nc3cccnc32)CC1,activation,[1],3.54% [at 8.39 µM]
same,"activity change, negative = cytotoxicity",[2],0.9% [at 6.97 µM]
same,activation (H2AX phosphorylation),[17],2.24% [at 14 µM]
same,"activity change, negative = cytotoxicity",[4],-0.342% [at 14 µM]
same,"activity, negative = inhibition",[19],0.334% [at 8.39 µM]
same,"activity change, positive = activation",[20],-0.263% [at 8.39 µM]
same,"activity change, negative = cytotoxicity",[5],0.294% [at 6.97 µM]
same,"activity change, negative = cytotoxic",[6],5.96% [at 6.97 µM]
same,cytotoxicity,[7],1.41% [at 6.97 µM]
same,"activity change, negative = cytotoxic",[8],3.53% [at 6.97 µM]
same,cytotoxicity increase,[9],-2.67% [at 6.97 µM]
same,"activity change, negative = cytotoxicity",[10],13.3% [at 6.97 µM]
same,"viability change, negative = cytotoxic",[11],0.562% [at 6.97 µM]
same,max response,[12],6.66%
same,activity change,[13],-2.09% [at 6.97 µM]
same,cytotoxicity increase,[14],-11.9% [at 6.97 µM]
same,"activity change, negative = cytotoxic",[18],1.53% [at 6.97 µM]
same,cytotoxicity increase,[16],-15.8% [at 6.97 µM]

# Source: PubChem BioAssay (Tox21)
